Screens from PubChem BioAssay.
Shown are actives, neighbours in structure and some others; about 1.7% of the full set was active somewhere.
TRHR enhancer: allosteric enhancers of human TRH receptor; hit rate 0.66% among 360,000; TRHR cells, fluo-8 calcium fluorescence, EC20 TRH enhancement; enhancement, % at 2 µM; in the data active = enhancement above about 30%; also: 0% is about no effect
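TRHR-expressing cells loaded with fluo-8 calcium dye were read kinetically (ex 480/em 530) during compound addition, then stimulated with an EC20 of TRH (10 nM final). Enhancement of the Gq-mediated intracellular calcium response was scored.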
KCNH2 3.1 block: inhibitors of human KCNH2 3.1 potassium channel isoform; U2OS KCNH2 3.1, thallium flux FluxOr; stronger effect = lower value; activity change, % (tested at about 1.8 µM); hit rate 0.95% among 340,000;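 active = maximum activity change below -70%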;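 also: thallium influx rate constant from kinetic fluorescence after stimulation buffer; % is scaled to controls: 0 for no effect and ±100 for the full control effect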
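FluxOr-based Tl+ influx in U2OS cells transduced with KCNH2 3.1 virus; rate constants normalized to DMSO controls.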
TRPML1 agonist: human mucolipin-1 channel agonism; Q9GZU1; TRPML1-expressing cells, Ca2+ dye fluorescence, FDSS; activation, % (no concentration beside the values); hit rate 0.12% among 410,000; AID 624414; in the data active = activation above about 50%; also: 0% is about no effect
Target sequence (Q9GZU1 whole entry, looked up): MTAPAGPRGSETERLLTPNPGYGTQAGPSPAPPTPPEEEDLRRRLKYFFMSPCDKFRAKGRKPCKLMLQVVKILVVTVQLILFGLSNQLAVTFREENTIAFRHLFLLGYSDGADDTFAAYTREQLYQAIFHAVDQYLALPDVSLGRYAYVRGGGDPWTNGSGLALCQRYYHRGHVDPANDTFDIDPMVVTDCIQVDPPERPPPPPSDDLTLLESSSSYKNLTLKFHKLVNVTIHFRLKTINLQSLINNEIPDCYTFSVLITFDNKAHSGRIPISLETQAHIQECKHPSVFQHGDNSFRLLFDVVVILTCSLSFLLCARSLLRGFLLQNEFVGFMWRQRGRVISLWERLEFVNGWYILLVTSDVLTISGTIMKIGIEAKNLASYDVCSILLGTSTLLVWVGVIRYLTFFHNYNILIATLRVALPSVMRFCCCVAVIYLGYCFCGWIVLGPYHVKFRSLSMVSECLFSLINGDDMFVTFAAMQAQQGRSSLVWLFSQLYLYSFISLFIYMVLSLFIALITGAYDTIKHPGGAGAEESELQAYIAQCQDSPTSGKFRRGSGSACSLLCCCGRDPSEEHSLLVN
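Cells: TRPML1-DL, 1X Tet inducer, ~16 h at 37 degrees C/5% CO2. Dye: ABD Ca8 no-wash + quencher, 45-90 min RT. Read: 10 s baseline, compound add, 110 s agonist phase; 54-4 EC80 (4uM final), 110 s antagonist phase.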
hERG WT inh: blocks the wildtype human KCNH2 potassium channel; Q12809; U2OS, BacMam KCNH2, thallium flux FluxOr; stronger effect = lower value; activity change, % at 1.84 µM; hit rate 0.37% among 340,000; AID 720551;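 active = maximum activity change below -70%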; also: % is scaled to controls: 0 for no effect and ±100 for the full control effect
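U2OS cells were transduced with wild-type KCNH2 virus (2.03 x 10^8 / mL) for 4 h at room temperature, then cultured overnight at 37 C. Thallium flux was read with FluxOr dye. Rate constants were normalized to DMSO controls.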
TRHR agonist: TRH receptor (human) agonism. P34981. TRHR cells, calcium flux fluo-8, FDSS agonist mode. activation, % at 2 µM. hit rate 0.18% among 360,000. AID 493084; in the data active = activation above about 30%; also: 0% is about no effect
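Read-out: compound-evoked intracellular calcium rise in TRHR cells, fluo-8 dye, kinetic FDSS fluorescence at 1 s/cycle following a 10-cycle baseline. Cells cultured overnight before dye loading (30 min–1.5 h, RT).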
TRPML1 blocker: human mucolipin-1 channel inhibition | TRPML1-inducible cells, Ca2+ dye fluorescence, FDSS; stronger effect = lower value; inhibition of EC80 agonist-evoked calcium signal | activity change, negative = inhibition, % (test concentration not listed) | Q9GZU1 | AID 624415 | hit rate 0.02% among 390,000; in the data active = activity change below about -50%;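 also: stimulus is agonist 54-4 at its EC80 concentration; % is scaled to controls: 0 for no effect and ±100 for the full control effect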
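TRPML1-DL cells, Tet-induced overnight (~16 h, 37 °C) at 1,500 cells/well, were loaded with Ca8 no-wash dye plus quencher for 45-90 min at room temperature. Compounds were pinned during FDSS kinetic reading; agonist 54-4 at EC80 (4 uM final) then added.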
* hit, by the source's call; i = inactive; · = not tested or not shown.

SMILES	TRHR enhancer	KCNH2 3.1 block	TRPML1 agonist	hERG WT inh	TRHR agonist	TRPML1 blocker
CN(Cc1ccccc1)C(=O)c1nc2ccccn2c1CNCCn1cccn1	34*	·	0	6	-1	18
CCN(c1ccccc1)S(=O)(=O)c1cccc(C(=O)NCC2(N(C)C)CCCCC2)c1	8	0	1	38	0	13
CC1CCCN(C(=O)COC(=O)Cc2c[nH]c3ccccc23)C1 (centres undefined)	-3	0	1	1	0	18
CCCN1CCC(=O)N([C@H](CSc2ccc(Br)cc2)c2ccccc2)CC1	2	-116*	-1	-130*	0	2
CC(=O)c1cc(-c2ccccc2)n(CCC(=O)NCCc2ccccc2)c1C	-6	·	1	·	0	-30
Cc1ccc(-c2cc(C(=O)NN=C3CCCC3)c3ccccc3n2)cc1	-7	16	2	-197*	0	9
CC1CCC(C(C)C)C(OC(=O)Cn2c(-c3ccc(Cl)cc3)[n+](C)c3ccccc32)C1 (centres undefined)	-13	-9	1	-9	0	18
CC/C=C/C(=O)N1CC2(CC(c3cccc(NC(=O)COc4ccc(Cl)cc4)c3)=NO2)C[C@H]1C(N)=O (some centres undefined)	0	-71*	0	-42	-1	21
CCN(CC)c1ccc2c(c1)oc(=O)c1c(Cl)cc(=O)oc12	-10	0	69*	-23	75*	-13
Cc1cccc2cncc(OCc3nnc(SC(F)F)n3C)c12	41*	7	0	13	0	-20
CC1(C)Cc2c(C#N)c(SCCOc3ccccc3)nc(N3CCOCC3)c2CO1	9	-85*	2	-2	1	-11
COCCN(CC1CCCN(C2Cc3ccccc3C2)C1)C(=O)CCC(N)=O (centres undefined)	-5	-127*	0	-43	0	4
COc1ccc(CC2(CO)CCN(C(C)Cc3ccc(Cl)cc3)CC2)cc1 (centres undefined)	-5	-93*	0	-93*	1	15
Cc1cccc(CCN2C(Nc3ccccc3)=NC[C@@H]2CC(C)C)c1	-24	-46	26	64	41*	-2
CC(=O)NC(c1ccc(F)c(F)c1)c1nc(-c2cccs2)cs1 (centres undefined)	·	·	-1	·	·	·
Cn1c(=O)n(C)c2cc(NS(=O)(=O)c3ccccc3)c(NCc3ccccc3)cc21	30*	·	3	·	0	-5
O=C(NC1CCN(C(=S)Nc2ccccc2)CC1)C1CCCCC1	-8	-9	1	0	1	1
Cc1cc(C)c2nc(N(CCCN(C)C)C(=O)c3ccc4c(c3)CCCC4)sc2c1	33*	-16	0	-4	3	9
CC1(C)C2([N+](=O)[O-])CN3CC1([N+](=O)[O-])CN(C2)C3C(O)C(O)C(O)CO (centres undefined)	31*	-8	1	9	1	-9
CC(C)Oc1ccc(C(CC(=O)O)NC(=O)C2CCCCC2)cc1 (centres undefined)	-3	-8	-1	27	0	-5
CCCCCOc1ccc(CSC(=N)N)cc1[N+](=O)[O-]	9	-96*	4	29	5	15
O=C(O)/C=C/c1ccc2c(-c3ccccc3)onc2c1	3	-12	0	-126*	1	0
CC(=O)OCC(=O)C1(O)CCC2C3CC(F)C4=CC(=O)CCC4(C)C3C(O)CC21C (centres undefined)	·	7	0	3	·	31
COCCN(C(=O)COC(=O)c1sccc1C)c1c(N)n(Cc2ccccc2)c(=O)[nH]c1=O	10	-7	1	-18	1	13
O=C(NCCc1ccccc1)c1ccc(Br)o1	-4	7	-1	1	-1	-1
CCOC(=O)c1cnc(-n2nc(C)cc2C)nc1NC	9	-1	0	-10	0	-5
Cc1ccc(C(=O)N/C(=C\c2ccc(-c3cccc([N+](=O)[O-])c3)o2)C(=O)NCCCN2CCOCC2)cc1	-8	-186*	0	5	0	41
COC(=O)c1nnn(CC(=O)NC(=O)Nc2cccc(C)c2C)c1C(=O)OC	1	-16	1	-10	2	10
